Screening data deposited in PubChem BioAssay by Broad Institute.
In the library only some 3.1% were active in any assay of this set; here they are far more common.
RAD54 inh: inhibitors of human RAD54 branch migration, primary screen, biochemical, fluorescence, single point; inhibition, % at 10.4 µM; 0.14% of 360,000 active; AID 602329, 2012; DNA repair and recombination protein RAD54-like (Homo sapiens), Q92698; RAD54 Holliday junction branch migration, FAM/BHQ fluorescence;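 active = mean normalized replicate activity at least 40 and at least half of replicates scoring 40 or more; inconclusive = only one of the two criteria met; inactive = mean below 40 and under half of replicates reaching 40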;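 also: 0% = median of neutral control wells and 100% = median of positive control wells; inhibitors cause a drop in the FAM fluorescence signal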
Target sequence (Q92698 whole entry, looked up): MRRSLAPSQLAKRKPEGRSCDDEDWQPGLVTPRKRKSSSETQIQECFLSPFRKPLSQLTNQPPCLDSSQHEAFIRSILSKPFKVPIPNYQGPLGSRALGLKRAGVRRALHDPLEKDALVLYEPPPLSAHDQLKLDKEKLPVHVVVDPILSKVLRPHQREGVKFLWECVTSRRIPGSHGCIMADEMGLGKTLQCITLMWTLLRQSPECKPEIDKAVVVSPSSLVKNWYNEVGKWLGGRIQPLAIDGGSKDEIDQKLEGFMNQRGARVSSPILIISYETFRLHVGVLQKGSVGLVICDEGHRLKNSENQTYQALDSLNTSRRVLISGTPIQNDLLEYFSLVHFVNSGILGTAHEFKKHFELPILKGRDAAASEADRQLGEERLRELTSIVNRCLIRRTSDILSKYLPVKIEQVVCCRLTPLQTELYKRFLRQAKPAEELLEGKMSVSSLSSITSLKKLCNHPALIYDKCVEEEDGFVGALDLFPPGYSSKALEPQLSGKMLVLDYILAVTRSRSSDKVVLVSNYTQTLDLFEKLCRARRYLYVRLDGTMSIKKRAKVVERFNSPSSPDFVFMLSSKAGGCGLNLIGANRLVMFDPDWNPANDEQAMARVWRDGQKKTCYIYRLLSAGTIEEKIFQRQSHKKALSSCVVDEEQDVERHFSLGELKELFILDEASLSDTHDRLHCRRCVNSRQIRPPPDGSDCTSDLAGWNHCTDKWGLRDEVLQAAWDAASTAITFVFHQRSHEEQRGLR
dFosB act: activators of delta FosB homodimer, primary screen, biochemical, fluorescence polarization, TAMRA-CDK5 oligo, single point. Protein FosB (Mus musculus), P13346. activation, % at 25 µM. AID 493131, 2011. purified delta FosB; percent of positive-control signal above neutral wells. 0.99% of 340,000 active;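 active = mean activation above about 17%, with every replicate also reaching it, limit read from the data, passing the limit was not always enough; inconclusive = only one of the two conditions met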
RAD52 anneal inh: RAD52 DNA annealing inhibitors, primary screen, biochemical, FRET, single point, set 2; 0.46% of 360,000 active; recombinant RAD52 DNA annealing, FRET fluorescence; inhibition, % at 18.7 µM; AID 651710, 2012; DNA repair protein RAD52 homolog (Homo sapiens), P43351;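 active = every replicate showing at least 50% inhibition; inconclusive = mean inhibition at least 50% but not in every replicate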
DENV2 CPE: inhibitors of DENV2 cytopathic effect, primary screen, cell-based, plate reader, single concentration | DENV2-infected cells, cytopathic effect rescue | CPE inhibition, % at 9.99 µM | 1.7% of 350,000 active | AID 651640, 2012; in the data active = CPE inhibition above about 20%, passing the limit was not always enough; inconclusive = no clear call, values can overlap the other calls; tested in BHK-21 cells;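 also: 0% = median of neutral control wells and 100% = median of positive control wells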
GSIS activator: GLuc luminescence reporter in INS-1E cells, primary screen for activators of glucose-dependent secretion of insulin; INS-1E GLuc reporter insulin secretion, 2-3 h; activation, % at 16.6 µM; 0.61% of 370,000 active;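 active = lowest replicate activation of at least 40%, so every replicate reaches that level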;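 also: 0% = median of neutral control wells and 100% = median of IBMX positive control wells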
AF4-AF9 inh: inhibitors of AF4 peptide binding to AF9, primary screen, biochemical, AlphaScreen, biotin-AF4 peptide, FLAG-AF9, single point. inhibition, % at 10 µM. 0.47% of 350,000 active;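 active = every replicate reaching a set inhibition limit, whatever the replicate mean, cut at about 25% in these data; inconclusive = mean inhibition reaches that limit but some replicates miss it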;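 also: 0% = plate neutral control median and 100% = total signal loss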
* = called active by the depositor; ! = repeats disagree.

`C[C@@H]1CCCCO[C@H](CN(C)C(=O)Nc2ccc(C(F)(F)F)cc2)[C@@H](C)CN([C@@H](C)CO)C(=O)c2cc(NS(=O)(=O)c3ccccc3)ccc2O1` gave RAD54 inh 5, RAD52 anneal inh -54, DENV2 CPE -6, GSIS activator 11 and AF4-AF9 inh 1.
Screening O=C(OCc1cn([C@@H]2CN(C(=O)C3CCCCC3)[C@@H](c3ccccc3)C[C@H]2O)nn1)c1ccccc1 returned RAD54 inh -3, RAD52 anneal inh -13, DENV2 CPE -7, GSIS activator -4 and AF4-AF9 inh 0.
For CC1(C)CC(=O)C2=C(C1)NC(=O)NC2c1ccc(Cl)cc1 (stereo not drawn) the results were RAD54 inh -6, dFosB act -2, RAD52 anneal inh -7, DENV2 CPE 23*, GSIS activator 23 and AF4-AF9 inh 2.
CCS(=O)(=O)N1CC2(CN(Cc3ccccc3F)[C@@H](CO)c3[nH]c4cc(OC)ccc4c32)C1 was read as RAD52 anneal inh -15, DENV2 CPE 20*, GSIS activator 4 and AF4-AF9 inh -9.
COc1ccccc1-c1ccc([C@@H]2[C@@H](CO)N(C(=O)C3CC3)C23CN(C(C)=O)C3)cc1 was read as RAD52 anneal inh -2, DENV2 CPE 79*, GSIS activator 8 and AF4-AF9 inh -1.
Screening COc1cc(/C=C/C(=O)OCC(=O)N2CCCC2)ccc1OCC#N returned RAD54 inh 3, dFosB act -2, RAD52 anneal inh -4, DENV2 CPE 11, GSIS activator 24 and AF4-AF9 inh 31*.
Screening CC(C)NC(=O)N(C)C[C@@H]1OCCCC[C@H](C)Oc2ccc(NC(=O)Nc3ccc(F)cc3)cc2C(=O)N([C@@H](C)CO)C[C@H]1C returned RAD54 inh -8, RAD52 anneal inh -9, DENV2 CPE 39*, GSIS activator 3 and AF4-AF9 inh -2.
`C[C@H]1CCCCO[C@@H](CN(C)C)[C@@H](C)CN([C@@H](C)CO)C(=O)c2cc(NS(=O)(=O)c3cccs3)ccc2O1` gave RAD54 inh -4, RAD52 anneal inh -12, DENV2 CPE -6, GSIS activator 4 and AF4-AF9 inh -1.
Cc1ccccc1Nc1c(-c2ccncc2)nc2ccc(Cl)cn12 was read as dFosB act -13, RAD52 anneal inh -18, DENV2 CPE -2, GSIS activator 40* and AF4-AF9 inh -2.
Screening Cc1cccc(NC(=O)c2nc[nH]c2C(=O)NCCCNC(=O)c2[nH]cnc2C(=O)Nc2cccc(C)c2)c1 returned RAD54 inh 0, dFosB act -1, RAD52 anneal inh -10, DENV2 CPE 45*, GSIS activator 5 and AF4-AF9 inh -1.
`CCOc1ncccc1C(=O)Nc1cccc(S(=O)(=O)NC2=NCCC2)c1` gave RAD54 inh -1, dFosB act -7, RAD52 anneal inh 5, DENV2 CPE 3, GSIS activator 55* and AF4-AF9 inh 0.
Screening CCS(=O)(=O)N(C)C[C@@H]1N[C@H](CO)[C@@H]1c1ccc(C2=CCCCC2)cc1 returned RAD52 anneal inh -31, DENV2 CPE -3, GSIS activator 3 and AF4-AF9 inh -3.
For O=C(O)c1ccc(O)cc1O the results were RAD54 inh -3, dFosB act -2, RAD52 anneal inh -14, DENV2 CPE 67* and GSIS activator 11.
Screening CCC(=O)Nc1ccc2c(c1)OC[C@H](C)N(C(=O)c1ccccn1)C[C@H](C)[C@H](OC)CN(C)C2=O returned RAD52 anneal inh -1, DENV2 CPE 34*, GSIS activator -3 and AF4-AF9 inh 0.
Screening COc1ccc(N2CCN(C(=O)CN3CCN(C(c4ccccc4)c4ccccc4)CC3)CC2)cc1 returned dFosB act -6 and GSIS activator -23.
`Oc1cccc(Nc2nc(O)c(/C=C3\C=Nc4ccccc43)s2)c1` gave RAD54 inh -14, dFosB act 53*, RAD52 anneal inh -401, DENV2 CPE -2, GSIS activator -40 and AF4-AF9 inh 13.
`CS(=O)(=O)N1C[C@H](O)COC[C@@H]2O[C@@H](CC(=O)NCc3ccc(-c4ccccc4)cc3)CC[C@H]21` gave RAD54 inh 7, RAD52 anneal inh 78*, DENV2 CPE -3, GSIS activator 3 and AF4-AF9 inh 16.
Screening C[C@H](CO)N1C[C@H](C)[C@@H](CN(C)C(=O)Nc2ccc3c(c2)OCO3)Oc2c(NS(C)(=O)=O)cccc2C1=O returned RAD54 inh 1, RAD52 anneal inh -1, DENV2 CPE -5, GSIS activator 16 and AF4-AF9 inh -2.
`COc1ccc2c3c([nH]c2c1)[C@H](CO)N(C(=O)CN(C)C)CC31CCN(C(=O)c2cccnc2)CC1` gave RAD52 anneal inh 1, DENV2 CPE -5, GSIS activator 0 and AF4-AF9 inh -1.
`CC(C)NC(=O)N(C)C[C@H]1Oc2ncc(-c3ccccc3F)cc2C(=O)N([C@H](C)CO)C[C@@H]1C` gave RAD54 inh -4, RAD52 anneal inh -2, DENV2 CPE 1, GSIS activator 0 and AF4-AF9 inh -4.
For Cc1ccc(/C(O)=C2\C(=O)C(=O)N(C)C2c2ccccc2)cc1 (stereo not drawn) the results were RAD54 inh 2, RAD52 anneal inh 4, DENV2 CPE 39*, GSIS activator 11 and AF4-AF9 inh -8.
`NCC[C@H]1CC[C@H](NS(=O)(=O)Cc2ccccc2)[C@@H](CO)O1` gave RAD54 inh 2, RAD52 anneal inh 2, GSIS activator 13 and AF4-AF9 inh 2.
C[C@@H]1CN([C@@H](C)CO)C(=O)c2cc(NS(=O)(=O)c3cn(C)cn3)ccc2O[C@H]1CN(C)C was read as RAD54 inh 3, RAD52 anneal inh -6, DENV2 CPE 7, GSIS activator 24 and AF4-AF9 inh -1.
`C[C@@H]1CN([C@@H](C)CO)C(=O)c2cc(N(C)C)ccc2O[C@@H](C)CCCCO[C@H]1CN(C)Cc1ccc(C(F)(F)F)cc1` gave RAD54 inh 0, RAD52 anneal inh 4, DENV2 CPE 1, GSIS activator -24 and AF4-AF9 inh 38*.
